Rows were chosen to be rich in hits. Some 0.93% of all compounds tested hit in one or more screens of this group.
TAR Tat displ = TAR RNA-Tat peptide displacers, HIV-1, primary screen, biochemical, FRET, FAM/TAMRA-labeled Tat. 100,000 compounds, 0.6% hits. z-score (test concentration not listed). HIV-1 TAR RNA, Tat peptide displacement FRET; hits give high values; active = z-score of 3 or more in at least 2 runs
CDC25B-CDK2 inh = primary biochemical HTRF screen for blockers of M-phase inducer phosphatase 2 binding to CDK2/cyclin A; 94,000 compounds, 0.72% hits; HTRF CDC25B-CDK2/CyclinA binding, anti-His/anti-Flag; hits give high values; P30305+P24941; z-score (no concentration beside the values); in the data active = z-score above about 3.2
* marks the source's active call; other numbers are inactive results; · = no result shown.

SMILES	TAR Tat displ	CDC25B-CDK2 inh
O=C(NC(C(=O)O)c1ccccc1)c1ccc(Cl)cc1 (stereo unspecified)	·	-1.9
COCCNC(=O)Nc1cc2ccc(OC)cc2n1C	0.06	-0.97
CN(C)CCCNc1cc(N(C)CCO)c2noc3c2c1C(=O)c1ccccc1-3	7.02*	-3.96
Cc1cc(=O)[nH]c2c1c(=O)[nH]n2C(C)C	2.49	-0.1
O=C(CSc1nnnn1-c1ccccc1)Nc1ncc2c(n1)CC(c1ccco1)CC2=O (stereo unspecified)	-4.73	15.3*
Cc1ccc(-n2nnc(C(=O)O)c2C)cc1F	1.97	0.24
COc1cccc(OC)c1C(=O)NN	·	-2.14
O=C(O)Cn1ncn2c(c(-n3cccc3)c3c4c(sc32)CCCC4)c1=O	2.43	6.12
Cc1cccc(Nc2nn3c(=O)c4cc5c(cc4nc3s2)OCO5)c1	13.1*	·
COc1ccc(NS(=O)(=O)c2ccc(NS(=O)(=O)c3ccc(Cl)cc3)cc2)cc1	-0.37	0.47
Nc1ccc(-c2nc3ccc(N)cc3[nH]2)cc1	·	-1.53
Cc1nn(-c2ccc3nnc(C)n3n2)c2c1C(c1ccc(OCCc3ccccc3)cc1)CC(=O)N2 (stereo unspecified)	-1.43	·
O=C1c2cccc(O)c2C(=O)c2c(O)cccc21	3.09	·
COc1cccc(CCN[C@H]2CS(=O)(=O)C[C@@H]2S(=O)(=O)c2ccc(Cl)cc2)c1	0.99	-0.67
O=C(Nc1nnc(N2CCCC2)s1)Nc1ccccc1Br	2.48	0.89
CC(C)NC(=O)c1sc(=S)n2c1[nH]c(=O)c1ccc(C(=O)NC(C)c3ccccc3)cc12 (stereo unspecified)	0.68	·
Cc1nc2ccccc2c2c1C(=O)N(CC1CCCO1)C2=O (stereo unspecified)	0.78	7.4*
CCCC(O)c1nc2ccccc2n1Cc1ccc(C)cc1 (stereo unspecified)	1.56	-0.96
CCc1ccc2ncc(S(=O)(=O)c3ccc(C)cc3)c(N3CCOCC3)c2c1	2.74	-0.95
CC1=C(c2ccc(C(C)C)cc2)S(=O)(=O)N=C1N1CCc2ccccc2C1	-0.9	-1.5
O=c1c2c(nc(SCCc3ccccc3)n1Cc1ccccc1)-c1ccccc1CC21CCCCC1	·	-2.09
Cc1ccc(-c2c(N(C)c3ccc(C)cc3)c(=O)c2=O)cc1	1.68	·
CCOc1cc(C2CC(=O)N3CN(c4ccc(F)cc4)CSC3=C2C#N)ccc1O (stereo unspecified)	30.4*	1.36
COc1cccc(-c2nn(Cc3nc(-c4ccc(OC(C)C)cc4)oc3C)c(=O)c3noc(C)c23)c1	-0.56	·
O=C1c2ccccc2S(=O)(=O)N1CC(O)COc1ccccc1 (stereo unspecified)	·	-1.24
SMILES	TAR Tat displ	CDC25B-CDK2 inh
O=C(NCc1cccc(Cl)c1)c1sc(=S)n2c1[nH]c(=O)c1ccccc12	2.85	·
O=S(=O)(c1ccc2[nH]c3c(c2c1)CCCC3)N1CCCCC1	-0.42	·
COc1ccc(C2=NS(=O)(=O)c3cc(S(=O)(=O)N4CCCCC4)ccc3N2)cc1	0.37	·
Cc1cccc(OCc2cc(=O)n3nc(-c4ccco4)sc3n2)c1C	35*	-0.31
Cc1nnc(NC(=O)C(=O)c2cc(C)n(-c3ccc(Cl)cc3)c2C)s1	1.19	0.27
COC(=O)c1cc2sccc2n1Cc1nc(-c2cccs2)oc1C	0.16	-0.74
COc1ccc(/C=C/C(=O)CC(=O)/C=C/c2cccc(O)c2OC)cc1O	16.4*	·
O=C(O)c1cc2ccccc2nc1-c1ccco1	34.6*	0.87
COc1ccc(-c2cc(C3CCN(c4nc(N)c5cc(OC)c(OC)cc5n4)CC3)[nH]n2)cc1OC	·	19.8*
CCOCCCNc1nc2c(S(=O)(=O)c3ccccc3)nnn2c2ccccc12	11.2*	-0.96

Bioassay records as filed in PubChem.
